# In PubChem BioAssay (EPA / NIEHS):
# Activity calls are given as the source filed them. How the source made its calls: active means hit-call score of the fitted dose curve at least 0.9, where 1 is the maximum; inactive means score below 0.9.
# Read-out: Cellular tumor antigen p53 (Homo sapiens) (UniProt P04637)
# Assay: LTEA_HepaRG_TP53: Life Technologies and Expression Analysis (LTEA) Assay for Tumor Protein P53 (TP53) using HepaRG (AID 2283537)
# Settings: mRNA level, 48 h; actives raise or lower the signal
# Method: LTEA_HepaRG is a cell based, multiplexed-readout assay that uses HepaRG, a human liver cell line, with measurements taken at 48 hours after chemical dosing on a 96-well plate.LTEA_HepaRG_TP53 is one of 102 assay component(s) measured in the LTEA HepaRG cell culture assay. It is a marker of Oxidative Stress.Data from the assay component LTEA_HepaRG_TP53 was analyzed into 1 endpoint. This assay endpoint, LTEA_HepaRG_TP53, was analyzed with bidirectional fitting relative to DMSO as the negative control and baseline of activity. Using a type of inducible reporter, measures of mRNA induction for gain or loss-of-signal activity can be used to understand regulation of transcription factor activity. To generalize the intended target to other relatable targets, this assay endpoint is annotated to the dna binding intended target family, where the subfamily is tumor suppressor.
# A total of 1060 chemcials from the ToxCast library were tested in eight-point concentration-response experiments. Cell culture and cytotoxicity assays were conducted at Thermo Fisher Scientific's Custom Services facility (Madison, WI). A single lot of human HepaRG cells (Thermo Fisher Scientific, Frederick, MD) was used for the cell culture experiments. 96-well format collagen type I coated plates of human HepaRG cells were prepared using established methods. Briefly, cryopreserved HepaRG cells were thawed, plated at a density of approximately 100,000 cells/well in HepaRG Thaw, Plate, and General Purpose media (HPRG770, Thermo Fisher Scientific), and incubated for 48 hours. 0.5% DMSO was selected as vehicle control to balance the requisite need of DMSO in HepaRG cultures to maintain differentiation (for example, baseline metabolism, proportions of hepatocytes vs. cholangiocytes), while enabling further hepatic receptor pathway activation (for example, PXR and CAR) in response to chemical exposure. 48 hours after plating, the culture medium was replaced with HepaRG Serum-Free Incudtion Media. Cells were exposed to each test chemical in duplicate and maintained in CO2 incubators for another 48 hours. Chemical plates were thawed to room temperature and 200x concentrations of treatment groups were prepared. 8-point conentration-reponse curves were made with the highest exposure at 100 uM, followed by half-log dilutions, all in 0.5% DMSO. Each test plate contained variouse controls, induction positive controls (1mM phenobarbital), cytotoxicity positive controls ([…] aflatoxin B1), vehicle controls (0.5% DMSO), and total lysis controls (0.5% DMSO). Cell morphology images were taken using an Essen IncuCyte FLR automated microscope, with six 96-well plates imaged in about 24 minutes. Images were captured and exported and JPEG files. Spent culture media was transfered to black-well plates for the LDH assay, and remaining media was sorted at -80 C for later use. Cells were treated with RLT buffer and frozen until shipped for gene expression analysis. Total RNA was isolated from the cell suspension in 75 uL of Buffer RLT (Qiagen, Germantown, MD 20874) by Quintiles/Expression Analysis (Durham, NC) using a custom isolation procedure. Total RNA from each plate well was transferred to a preamplification plate. Fluidigm's 96.96 Dynamic ArrayTM (Fluidigm, Amsterdam, the Netherlands) technology was used for gene expression analyses by quantitative reverse transcription polymerase chain reaction (qRT-PCR, performed by Quintiles/Expression Analysis, Durham, NC)89. Standard TaqManTM Assays (Applied Biosystems/ThermoFisher Scientific, Foster City, CA) were used to assess the expression of 93 genes selected based on their selectivity and sensitivity to important hepatic receptors known to be modulated by environmental chemicals; importance in human hepatocyte functionality; and hepatotoxicity. […]
# Chain of Cellular tumor antigen p53 (Homo sapiens) (P04637 whole entry, looked up): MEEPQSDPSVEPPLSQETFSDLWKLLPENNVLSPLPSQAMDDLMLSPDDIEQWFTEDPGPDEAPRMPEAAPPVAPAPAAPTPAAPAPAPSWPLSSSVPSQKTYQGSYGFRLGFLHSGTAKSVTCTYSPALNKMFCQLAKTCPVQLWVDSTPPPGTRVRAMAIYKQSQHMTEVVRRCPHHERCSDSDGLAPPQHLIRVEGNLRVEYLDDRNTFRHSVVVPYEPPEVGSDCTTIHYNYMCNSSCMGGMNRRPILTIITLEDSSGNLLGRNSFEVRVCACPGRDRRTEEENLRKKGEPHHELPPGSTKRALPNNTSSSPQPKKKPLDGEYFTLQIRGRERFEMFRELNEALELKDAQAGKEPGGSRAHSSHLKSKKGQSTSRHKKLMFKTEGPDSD
Compound,AC50,outcome
[N-]=[N+]=[N-],81.9 µM (active),–
Nc1ccc2ccccc2c1,–,inactive
CCCCN(CCCC)N=O,–,inactive
CCCN(CCC)c1c([N+](=O)[O-])cc(C(C)C)cc1[N+](=O)[O-],0.322 µM (active),–
O=C(O)C1C(C(=O)O)C2(Cl)C(Cl)=C(Cl)C1(Cl)C2(Cl)Cl (stereo not drawn),–,inactive
O=[N+]([O-])c1ccccc1,–,inactive
c1nc[nH]n1,–,inactive
CCN(CC)c1ccccc1,–,inactive
CC(C)(C)OOC(C)(C)C,–,inactive
CCC1(c2ccccc2)C(=O)N=C(O)NC1=O (stereo not drawn),–,inactive
ClC(Cl)(Cl)c1ccccc1,–,inactive
ClC1=C(Cl)C2(Cl)C3C(Cl)C(Cl)CC3C1(Cl)C2(Cl)Cl (stereo not drawn),–,inactive
CC(Cc1ccc(OCC(=O)O)cc1)NCC(O)c1csc(C(F)(F)F)n1 (stereo not drawn),–,inactive
Cc1ccc(N)cc1N,–,inactive
O=P(Oc1ccccc1)(Oc1ccccc1)Oc1ccccc1,50 µM (active),–
CCOS(=O)(=O)OCC,–,inactive
c1cc2c3c(cccc3c1)CC2,–,inactive
CCOc1ccc(C(C)(C)COCc2cccc(Oc3ccccc3)c2)cc1,–,inactive
c1ccc(OP(Oc2ccccc2)Oc2ccccc2)cc1,–,inactive
Cc1ccc(O)cc1C,–,inactive
c1ccc2c(c1)Nc1ccccc1S2,–,inactive
CC(C)(C)c1ccc(O)cc1,–,inactive
Nc1ccc(Cl)cc1,–,inactive
OCC1CO1 (stereo not drawn),–,inactive
CCC(C)(C)c1ccc(O)cc1,–,inactive
O=P1(N(CCCl)CCCl)NCCCO1 (stereo not drawn),–,inactive
CCOC(=O)c1ccccc1C(=O)OCC,–,inactive
Cc1cccc(N)c1,–,inactive
